# The supplement of paper PMC8975748
# ± gives the standard deviation of the averaged measurements.
# Key:
# [1] = tested on: Saccharomyces cerevisiae BY4741 SeMeCo community; test: mean cell size (pixel area) (pixels); higher = larger cells; details: 10 µM; 24 h; SM minimal medium
# Procedure, shortened: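 A four-plasmid fluorescent Saccharomyces cerevisiae BY4741 community was tested; each plasmid complements one auxotrophy and carries a fluorescent marker. An overnight preculture at OD600 = 1.0 was diluted to OD600 = 0.3, and 70 µl was added to 384-well plates acoustically predosed with drug (final 10 µM) in SM medium for 24 h. Cells were fixed with paraformaldehyde and imaged by automated confocal microscopy, with analysis in Harmony. Mean cell pixel area per well is averaged over 3 replicates. Same SeMeCo high-content imaging drug screen: Selleck FDA-approved drugs at 10 µM, 24 h in SM medium, 384-well plates, 3 replicates.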
# [2] = tested on: Saccharomyces cerevisiae BY4741 SeMeCo community; test: z-score of subpopulation abundance vs DMSO median, subpopulation auxotrophic for M; higher = larger share of this subpopulation than in DMSO controls; details: 10 µM; 24 h; SM minimal medium; subpopulation (auxotrophy): M
# Procedure, shortened: (§1)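 A Saccharomyces cerevisiae BY4741 community carried four plasmids, each restoring one auxotrophy and encoding a distinct fluorescent protein. It was pre-grown overnight to OD600 1.0, diluted to 0.3, and 70 µl was added to 384-well plates acoustically predosed with library drugs (10 µM final), then grown 24 h in minimal SM medium. Cells were paraformaldehyde-fixed and imaged by automated confocal microscopy, with single-auxotroph fluorescent strains setting thresholds and autofluorescence correction. Each subpopulation's abundance was scored as a z-score against the vehicle-well median.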
# [3] = tested on: Saccharomyces cerevisiae BY4741 SeMeCo community; test: z-score of subpopulation abundance vs DMSO median, subpopulation auxotrophic for L; higher = larger share of this subpopulation than in DMSO controls; details: 10 µM; 24 h; SM minimal medium; subpopulation (auxotrophy): L
# Procedure, shortened: as §1
# [4] = tested on: Saccharomyces cerevisiae BY4741 SeMeCo community; test: z-score of subpopulation abundance vs DMSO median, subpopulation auxotrophic for U; higher = larger share of this subpopulation than in DMSO controls; details: 10 µM; 24 h; SM minimal medium; subpopulation (auxotrophy): U
# Procedure, shortened: as §1
# [5] = tested on: Saccharomyces cerevisiae BY4741 SeMeCo community; test: z-score of subpopulation abundance vs DMSO median, subpopulation auxotrophic for H; higher = larger share of this subpopulation than in DMSO controls; details: 10 µM; 24 h; SM minimal medium; subpopulation (auxotrophy): H
# Procedure, shortened: as §1
# [6] = tested on: Saccharomyces cerevisiae BY4741 SeMeCo community; test: z-score of subpopulation abundance vs DMSO median, subpopulation auxotrophic for LU; higher = larger share of this subpopulation than in DMSO controls; details: 10 µM; 24 h; SM minimal medium; subpopulation (auxotrophy): LU
# Procedure, shortened: as §1
# [7] = tested on: Saccharomyces cerevisiae BY4741 SeMeCo community; test: z-score of subpopulation abundance vs DMSO median, subpopulation auxotrophic for LM; higher = larger share of this subpopulation than in DMSO controls; details: 10 µM; 24 h; SM minimal medium; subpopulation (auxotrophy): LM
# Procedure, shortened: as §1
# [8] = tested on: Saccharomyces cerevisiae BY4741 SeMeCo community; test: z-score of subpopulation abundance vs DMSO median, subpopulation auxotrophic for HM; higher = larger share of this subpopulation than in DMSO controls; details: 10 µM; 24 h; SM minimal medium; subpopulation (auxotrophy): HM
# Procedure, shortened: as §1
# [9] = tested on: Saccharomyces cerevisiae BY4741 SeMeCo community; test: z-score of subpopulation abundance vs DMSO median, subpopulation auxotrophic for HU; higher = larger share of this subpopulation than in DMSO controls; details: 10 µM; 24 h; SM minimal medium; subpopulation (auxotrophy): HU
# Procedure, shortened: as §1
# [10] = tested on: Saccharomyces cerevisiae BY4741 SeMeCo community; test: z-score of subpopulation abundance vs DMSO median, subpopulation auxotrophic for UM; higher = larger share of this subpopulation than in DMSO controls; details: 10 µM; 24 h; SM minimal medium; subpopulation (auxotrophy): UM
# Procedure, shortened: as §1
# [11] = tested on: Saccharomyces cerevisiae BY4741 SeMeCo community; test: z-score of subpopulation abundance vs DMSO median, subpopulation auxotrophic for HL; higher = larger share of this subpopulation than in DMSO controls; details: 10 µM; 24 h; SM minimal medium; subpopulation (auxotrophy): HL
# Procedure, shortened: as §1
# [12] = tested on: Saccharomyces cerevisiae BY4741 SeMeCo community; test: z-score of subpopulation abundance vs DMSO median, subpopulation auxotrophic for HLU; higher = larger share of this subpopulation than in DMSO controls; details: 10 µM; 24 h; SM minimal medium; subpopulation (auxotrophy): HLU
# Procedure, shortened: as §1
# [13] = tested on: Saccharomyces cerevisiae BY4741 SeMeCo community; test: z-score of subpopulation abundance vs DMSO median, subpopulation auxotrophic for HUM; higher = larger share of this subpopulation than in DMSO controls; details: 10 µM; 24 h; SM minimal medium; subpopulation (auxotrophy): HUM
# Procedure, shortened: as §1
# [14] = tested on: Saccharomyces cerevisiae BY4741 SeMeCo community; test: z-score of subpopulation abundance vs DMSO median, subpopulation auxotrophic for LUM; higher = larger share of this subpopulation than in DMSO controls; details: 10 µM; 24 h; SM minimal medium; subpopulation (auxotrophy): LUM
# Procedure, shortened: as §1
# [15] = tested on: Saccharomyces cerevisiae BY4741 SeMeCo community; test: z-score of subpopulation abundance vs DMSO median, subpopulation auxotrophic for HLUM; higher = larger share of this subpopulation than in DMSO controls; details: 10 µM; 24 h; SM minimal medium; subpopulation (auxotrophy): HLUM
# Procedure, shortened: as §1
# [16] = tested on: Saccharomyces cerevisiae BY4741 SeMeCo community; test: z-score of prototroph abundance vs DMSO median; higher = larger share of this subpopulation than in DMSO controls; details: 10 µM; 24 h; SM minimal medium; subpopulation (auxotrophy): Prototroph
# Procedure, shortened: as §1
# [17] = tested on: Saccharomyces cerevisiae BY4741 SeMeCo community; test: z-score of subpopulation abundance vs DMSO median, subpopulation auxotrophic for HLM; higher = larger share of this subpopulation than in DMSO controls; details: 10 µM; 24 h; SM minimal medium; subpopulation (auxotrophy): HLM
# Procedure, shortened: as §1
SMILES,mean cell size [1],z-score of subpopulation abundance [2],z-score of subpopulation abundance [3],z-score of subpopulation abundance [4],z-score of subpopulation abundance [5],z-score of subpopulation abundance [6],z-score of subpopulation abundance [7],z-score of subpopulation abundance [8],z-score of subpopulation abundance [9],z-score of subpopulation abundance [10],z-score of subpopulation abundance [11],z-score of subpopulation abundance [12],z-score of subpopulation abundance [13],z-score of subpopulation abundance [14],z-score of subpopulation abundance [15],z-score of prototroph abundance [16],z-score of subpopulation abundance [17]
O=C(Cn1cnnn1)N[C@@H]1C(=O)N2C(C(=O)O)=C(CSc3nncs3)CS[C@H]12 [Ceftezole],12 ± 0.2,-1.1,-0.41,0.9,-1.12,0.9,-0.52,-1.26,-0.51,-0.37,-0.41,-0.25,-1.25,0.28,0.55,,
C[C@H]1NCc2cc(-c3ccc4c(=O)c(C(=O)O)cn(C5CC5)c4c3OC(F)F)ccc21 [Garenoxacin],12.34 ± 0.078,0.86,-0.44,,-0.22,-0.05,,0.28,0.7,,0.46,0.74,,0.75,-0.08,,
CO[C@@]1(NC(=O)C(C(=O)O)c2ccc(O)cc2)C(=O)N2C(C(=O)O)=C(CSc3nnnn3C)CO[C@@H]21 (some centres undefined) [Latamoxef sodium],,0.17,-0.05,-0.29,0.8,-0.08,,-0.22,,-0.41,-0.07,0.4,,-0.71,0.61,0.35,
CCC1(C)CC(=O)NC1=O (centres undefined) [Ethosuximide],12.6 ± 0.19,-0.27,,0.64,-0.94,0.79,-0.21,-0.5,-0.46,-0.4,0.36,-0.1,-0.44,1.11,0.48,-0.06,0.8
O=c1ccc2ccc(OCCCCN3CCN(c4cccc5sccc45)CC3)cc2[nH]1 [Brexpiprazole],12.35 ± 0.092,0.05,0.33,0.84,0.96,0.27,0.35,,1.54,1.41,,-0.45,,1.05,-0.98,-0.62,
NC(=O)C(c1ccccc1)(c1ccccc1)[C@@H]1CCN(CCc2ccc3c(c2)CCO3)C1 [Darifenacin HBr],,0.85,-0.21,,-1.43,-0.1,-0.2,,-0.14,0.53,-0.56,-0.45,0.05,-0.55,-0.5,0.34,
O=C(NCCO[N+](=O)[O-])c1cccnc1 [Nicorandil],12.4 ± 0.13,-0.48,,-0.31,-0.28,0.21,-0.01,-0.61,-0.39,-0.61,-0.84,0.08,-0.48,-0.44,-0.37,0.69,-0.83
Nc1ccc(S(=O)(=O)Nc2ccccn2)cc1 [Sulfapyridine],12.2 ± 0.13,0.24,,-0.03,,-0.25,-0.18,-0.46,-0.55,,,-0.45,-0.97,-0.73,-0.89,0.95,-0.9
